# In PubChem BioAssay AID504466 (National Center for Advancing Translational Sciences (NCATS), 2011):
# The campaign covered roughly 330,000 compounds. About 4,200 (1.3%) were called active. About 6% were inconclusive and are not listed. Calls follow the shape of the dose curve; as a rule, active = well fitted activation curve with a large enough effect; inconclusive = small, poorly fitted or top-dose-only effect; inactive = no such curve, though single readings can be large or run the other way. The entries come from a sample that favours actives as a whole.
# Test: qHTS screen for small molecules that induce genotoxicity in human embryonic kidney (HEK293T) cells expressing luciferase-tagged ELG1; also: nearly all actives have a fitted effect of over 60% in size; as to activity change, positive = activation: % of control where 0% means no effect
# Conditions: HEK293T ELG1-luciferase reporter, luminescence, 16 h; series mostly up to 46 µM; activity change, positive = activation: at the top concentration
# Outline: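 After overnight (16 hr) compound treatment at 37 °C, ELG1-luciferase HEK293T cells were lysed with ONE-Glo; luminescence quantified 30 min later at room temperature.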
# Potency is read from the fitted curve at half-maximal effect.
Structure (SMILES),"activity change, positive = activation",Potency
c1csc(-c2cn3c(n2)SCC3)c1,3.5% (inactive),–
COC(=O)c1ccc(OC(=O)c2cnccn2)cc1,0.398% (inactive),–
Cc1cc(C(=O)NCCc2ccc(Cl)cc2)c(C)o1,–,18.3 µM (active)
Cc1cc(NC(=O)CN2C(=O)NC(CC(C)C)C2=O)no1 (configuration not stated),-1.81% (inactive),–
O=C1COc2ccc(C(=O)COC(=O)c3ccccc3Cl)cc2N1,0.842% (inactive),–
CCC(=O)Nc1ccc2nn(-c3ccc(F)cc3)nc2c1,–,1.46 µM (active)
O=C(Nc1cccnc1)c1cc(Cl)ccc1Cl,-3.11% (inactive),–
CCN(C(=O)CSc1nnnn1-c1ccc(OC)cc1)C1CCS(=O)(=O)C1 (configuration not stated),0.218% (inactive),–
Cc1cccc(C)c1OCCN1CCOCC1,1.65% (inactive),–
COc1ccc(N=Cc2c(O)[nH]c3ccccc23)cc1OC,–,14.6 µM (active)
Cc1ccc(C(=O)OCC(=O)NCc2cc(C)c(O)c(C)c2)cc1S(=O)(=O)N1CCCCC1,-3.3% (inactive),–
O=C(c1cnn2ccccc12)N1CCc2ccccc21,–,4.11 µM (active)
Oc1ccccc1-c1cc(-c2ccc(Cl)cc2)n[nH]1,–,2.31 µM (active)
O=C(Nc1ccc(Cl)cn1)c1ccc2c(c1)OCCO2,–,1.16 µM (active)
COc1cc(C)ccc1OCC(=O)OCC(=O)c1ccc[nH]1,3.48% (inactive),–
CC(=O)c1ccc(NC(=O)CSc2nc3ccccc3c(=O)n2CCCN2CCOCC2)cc1,15.5% (inactive),–
CN1C/C(=C/c2cccs2)C(=O)/C(=C\c2cccs2)C1,-2.16% (inactive),–
CC(=O)c1ccc2c(ccc3ccccc32)c1,–,23.1 µM (active)
O=S(=O)(NCC1CN(S(=O)(=O)c2ccc3c(c2)OCCO3)C1)c1c(F)cccc1F,-2.32% (inactive),–
O=C(NOCc1ccccc1)c1cccc([N+](=O)[O-])c1,12.2% (inactive),–
CCOc1ccc(C(=O)Nc2ccncc2)cc1,2.31% (inactive),–

Structure (SMILES),"activity change, positive = activation",Potency
COc1ccc(CN2C(CC(=O)Nc3cccnc3)c3ccc(C(F)(F)F)cc3S2(=O)=O)cc1 (configuration not stated),-0.505% (inactive),–
CCC1C/C(=C/c2cccs2)C(=O)/C(=C/c2cccs2)C1 (configuration not stated),-4.86% (inactive),–
CCCCCCCCC(=O)NCCOc1ccccc1,0.026% (inactive),–
CCNC(=S)N1CCN(S(=O)(=O)c2ccc(Cl)s2)CC1,-6.92% (inactive),–
Oc1ccc(/C=N/Nc2ccc(C(F)(F)F)cn2)cc1O,–,20.6 µM (active)
O=C(Nc1nc2ccccc2s1)c1ccc2c(c1)OCO2,–,0.58 µM (active)
CCN(C[C@H]1N[C@@](CC)(C(=O)OC)[C@H]2C(=O)N(Cc3ccccc3)C(=O)[C@@H]12)S(=O)(=O)c1ccc(C(F)(F)F)cc1,-1.39% (inactive),–
O=C(NCC#CCSc1nnc(-c2cccc3ccccc23)o1)c1cccs1,-0.584% (inactive),–
C[C@H](CO)N1C[C@H](C)[C@@H](CN(C)C(=O)Nc2ccc3c(c2)OCO3)Oc2c(cccc2N(C)C)C1=O,3.83% (inactive),–
CCCC(CNC(=O)COC(=O)C1=NNC(=O)CC1)c1ccc(Cl)cc1Cl (configuration not stated),-0.937% (inactive),–
O=C(COC(=O)CNC(=O)c1ccccc1F)NCC(F)(F)F,4.54% (inactive),–
O=C(Nc1cccnc1Cl)c1cc(-c2cccc(Cl)c2)on1,22.5% (inactive),–
O=C(c1cc(-c2ccc(O)cc2)on1)N1CCOCC1,–,4.61 µM (active)
COc1ccc(NS(=O)(=O)c2ccc3oc(SCC(N)=O)nc3c2)cc1,-12.5% (inactive),–
COc1ccc(NC(=O)N(C)C[C@H]2Oc3ccc(NC(=O)C4CC4)cc3C(=O)N([C@H](C)CO)C[C@@H]2C)cc1,-1.25% (inactive),–
COc1ccc(CNC(=O)COc2ccccc2C(=O)c2cnn(-c3ccccc3)c2)cc1OC,0.697% (inactive),–
COc1cc(OC)cc(C(=O)NC(C(=O)N2CCC2)C(C)C)c1 (configuration not stated),-0.193% (inactive),–
CN(C(=O)COC(=O)c1cc(=O)[nH]c2ccccc12)C1CCCCC1,18.4% (inactive),–
Cc1ccnc(SCC(=O)Nc2cccc(S(=O)(=O)N3CCOCC3)c2)n1,-0.227% (inactive),–
O=C(NC(=S)Nc1ccc(Br)cc1F)C1CCCCC1,10.3% (inactive),–
COc1ccc(C(=O)NC(=S)Nc2ccc(Cl)cn2)cc1OC,7.16% (inactive),–

Structure (SMILES),"activity change, positive = activation",Potency
O=C(COC(=O)c1ccc2c(c1)OCCO2)NCc1ccccc1Cl,-2.4% (inactive),–
CC(C)(C)NC(=O)NC(=O)COC(=O)Cc1ccc(Cl)cc1Cl,-0.247% (inactive),–
Cc1cccc(N2O[C@H]3C=CC2CCCC3)n1,7.05% (inactive),–
Cc1ccccc1NC(=O)CSC(=O)c1ccccc1,-4.93% (inactive),–
Cc1cccc(-n2ncc3c(=O)[nH]c(SCC(=O)Nc4cc(C)on4)nc32)c1,-3.13% (inactive),–
CCc1noc(C)c1C(=O)Nc1nc(-c2ccccc2)cs1,1.72% (inactive),–
CC1CCCCC1NC(=O)COc1ccc(C#N)cc1 (configuration not stated),0.621% (inactive),–
Cc1ccc2c(c1)C1C[N+](C)(CC(=O)c3ccccc3)CCC1N2C(=O)c1ccccc1Cl (configuration not stated),6.12% (inactive),–
N#CCC(=O)Nc1ccc(C(=O)OCC(=O)Nc2sc3c(c2C#N)CCCC3)cc1,-1.43% (inactive),–
CC(=O)Nc1ccc(S(=O)(=O)Nc2cccc(NC(=O)C(C)(C)C)c2)cc1,-2.67% (inactive),–
Cc1ccc(-n2nc3cc(Cl)c(NC(=O)c4ccco4)cc3n2)cc1,–,11.6 µM (active)
C/C(=N\NC(=O)OC(C)(C)C)c1ccc[nH]1,–,14.6 µM (active)
O=C(NCCCn1ccnc1)c1ccccc1F,3.39% (inactive),–
COC(=O)[C@]1(C)N[C@H](CN(C)C(=O)c2ccc(C(C)(C)C)cc2)[C@@H]2C(=O)N(C)C(=O)[C@@H]21,1.84% (inactive),–
COc1cc(OC)c2c(-c3cccc(-c4cccc(N)c4)c3)cc(=O)oc2c1,15.5% (inactive),–
O=C(COc1ccccc1Cl)N1CCCCCCC1,3.7% (inactive),–
COc1cc(/C=C/C(=O)Nc2ccc(OC)c(S(=O)(=O)N3CCOCC3)c2)ccc1OCC#N,-5.08% (inactive),–
CCCN=C1N(C)C[C@@H]2[C@@H]3C(=O)N(Cc4ccccc4)C(=O)[C@@H]3[C@](C)(C(=O)OC)N12,0.158% (inactive),–
Cc1ccc(S(=O)(=O)NCCC(=O)Nc2ccc(C)c(Cl)c2)cc1C,-1.62% (inactive),–
Cc1ccc(C)c(S(=O)(=O)N2CCN(c3ncnc4sccc34)CC2)c1,-12.2% (inactive),–
